Data published in PubChem BioAssay (NCI).
This is part of a sample that, as a whole, favours compounds with a hit. Of some 83,000 tested, about 20% had one in any assay.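 Results are percent growth after 48 hours of single-concentration exposure. 100 means growth as in untreated cells, lower positive values show inhibition; negative values down to -100 show cell death.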 Active and inactive are the calls of the source. How the source made its calls: active means growth percent below 10; inactive means the rest.

What was measured:
Test in all cases: NCI-60 one-dose screen, 48 h (100 = growth as untreated, 0 = no growth, -100 = all killed)
Conditions in all cases: 10 µM unless noted
[1] = test system: NCI-H23 lung
[2] = test system: NCI-H226 lung
[3] = test system: NCI-H322M lung
[4] = test system: HOP-62 NSCLC
[5] = test system: NCI-H460 lung
[6] = test system: HOP-92 NSCLC
[7] = test system: A549/ATCC NSCLC
[8] = test system: 786-0 renal
[9] = test system: COLO 205 colon
[10] = test system: DU-145 prostate
[11] = test system: K-562 leukemia
[12] = test system: MALME-3M melanoma
[13] = test system: MDA-MB-231 breast
[14] = test system: RXF 393 renal
[15] = test system: SF-268 CNS
[16] = test system: SF-295 CNS
[17] = test system: SF-539 CNS
[18] = test system: UACC-257 melanoma
[19] = test system: M14 melanoma
[20] = test system: NCI-H522 lung

Measured: growth

COc1ccc(C2NN=C3c4ccccc4CCC32)cc1 (stereo not drawn)
inactive: [1] 67.7% | [2] 73.5% | [3] 104% | [4] 67.3% | [5] 56.3% | [6] 67.5% | [7] 68.1% | [8] 91.3% | [9] 78.4% | [10] 98.8% | [11] 10.2% | [12] 25.4% | [13] 58.5% | [14] 47% | [15] 69.3% | [16] 40.2% | [17] 58% | [18] 60.1%

Oc1ccccc1/C=N/NC(=S)NC1CC2C=CC1C2 (stereo not drawn)
inactive: [1] 56.3% | [2] 107% | [3] 83.1% | [4] 85.6% | [5] 16.6% | [6] 82.4% | [7] 69.9% | [8] 83.4% | [9] 108% | [10] 88.7% | [11] 33.3% | [12] 102% | [13] 84.2% | [14] 68.3% | [15] 67.8% | [16] 85% | [17] 93.8% | [18] 76.8% | [19] 47.7%

C=C1C(=O)O[C@H]2[C@H]1CC/C(COC(=O)NCc1ccccc1OC)=C\CC[C@@]1(C)O[C@@H]21
active: [8] 7.8% | [9] -35.2%
inactive: [1] 73.6% | [2] 55.6% | [3] 93.2% | [4] 77.1% | [5] 59.2% | [6] 32.6% | [7] 71.6% | [10] 20.1% | [12] 68.8% | [13] 46.2% | [14] 10% | [15] 53.1% | [17] 28.7% | [19] 33%

Cc1ccc(Cc2c(C=O)nc(N)[nH]c2=O)c2ccccc12
inactive: [1] 97.7% | [2] 98.6% | [3] 119% | [4] 96.2% | [5] 109% | [6] 91.9% | [20] 118% | [8] 89.8% | [9] 95.5% | [10] 113% | [11] 107% | [12] 98.2% | [13] 107% | [14] 106% | [16] 118% | [17] 102% | [18] 93.2% | [19] 101%

O=C(/C=C/c1ccccc1)c1cccc(O)c1
inactive: [1] 96.7% | [2] 109% | [3] 113% | [4] 103% | [5] 110% | [6] 82.8% | [7] 86% | [8] 94.2% | [9] 107% | [10] 56.4% | [11] 51.3% | [12] 101% | [14] 107% | [15] 85% | [16] 96.8% | [18] 99.5% | [19] 68.1%

COc1cc(-c2nn(-c3cccc(NC(=O)c4ccccc4)c3)cc2-c2ccncc2)ccc1Cl
inactive: [1] 33.8% | [2] 39.1% | [3] 52.3% | [4] 27.1% | [8] 21.3% | [10] 11.6% | [12] 22.4% | [15] 18.7%
active: [5] 2.74% | [6] 9.19% | [7] 4.81% | [9] 2.21% | [11] 2.59% | [13] 5.8% | [14] -19.2% | [17] -15% | [18] 8.64% | [19] -3.82%

CNC(=S)NNC(=O)C1CC1
inactive: [1] 97.9% | [2] 109% | [3] 121% | [4] 106% | [5] 115% | [6] 96% | [7] 99.2% | [8] 97.2% | [9] 113% | [10] 118% | [11] 92.9% | [12] 111% | [13] 114% | [14] 117% | [15] 109% | [16] 115% | [17] 104% | [18] 102% | [19] 99.9%

ClC(Cl)c1nc(-c2cccnc2)n2nc(-c3ccccc3)cc2n1
active: [1] -39.3% | [4] 5.17% | [5] -32.5% | [6] -0.78% | [7] -16.8% | [9] -52.6% | [10] -21.7% | [11] 6.07% | [12] -4.43% | [14] -51% | [16] 0.57%
inactive: [2] 66.2% | [3] 46.2% | [8] 82.3% | [13] 17.3% | [15] 23% | [17] 60.8% | [18] 96.4% | [19] 71%

CC(C)(C)OC(=O)NCCc1ccc(N=C=S)cc1
inactive: [1] 81.4% | [2] 99.1% | [3] 86.9% | [4] 70.1% | [5] 82.2% | [6] 39.4% | [7] 77.4% | [8] 80% | [9] 72.4% | [10] 64.6% | [11] 57% | [12] 54.8% | [13] 88.4% | [14] 54.9% | [15] 71.9% | [16] 55.5% | [17] 69.2% | [18] 78.9% | [19] 75.3%
